CYP2C9 act – human CYP2C9 activators, primary screen, biochemical, luminescence; Cytochrome P450 2C9 (Homo sapiens), P11712; recombinant CYP2C9, luciferin-H conversion; hits give high values; factor 1 = untreated enzyme, 0 = blocked; activation factor at 5 µM; 96,000 compounds, 1.4% hits; AID 1024, 2008;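 active = activation factor of 2 or more for CYP2C9 at a 5 µM dose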;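 also: 0 = sulfaphenazole-blocked wells and 1 = vehicle-only wells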
Target sequence (P11712 whole entry, looked up): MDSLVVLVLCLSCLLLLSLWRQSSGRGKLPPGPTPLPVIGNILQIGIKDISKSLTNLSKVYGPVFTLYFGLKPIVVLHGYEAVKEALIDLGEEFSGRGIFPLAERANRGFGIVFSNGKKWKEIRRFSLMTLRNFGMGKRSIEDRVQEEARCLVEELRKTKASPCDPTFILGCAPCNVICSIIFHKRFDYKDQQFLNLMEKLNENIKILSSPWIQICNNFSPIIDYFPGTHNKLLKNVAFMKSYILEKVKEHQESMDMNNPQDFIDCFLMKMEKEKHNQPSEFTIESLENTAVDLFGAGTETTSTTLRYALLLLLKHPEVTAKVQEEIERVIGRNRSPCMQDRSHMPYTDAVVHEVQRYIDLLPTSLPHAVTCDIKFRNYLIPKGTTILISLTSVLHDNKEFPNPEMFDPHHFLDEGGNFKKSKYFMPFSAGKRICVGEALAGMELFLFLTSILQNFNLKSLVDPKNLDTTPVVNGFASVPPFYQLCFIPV
CYP2C19 act – human CYP2C19 activators, primary screen, biochemical, luminescence; recombinant CYP2C19, luciferin-H EGE luminescence; hits give high values; 0 = fully inhibited enzyme, 1 = untreated enzyme; activation factor at 5 µM; 96,000 tested, under 10 active; Cytochrome P450 2C19 (Homo sapiens), P33261;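 active = activation factor of at least 2 at 5 µM in the primary screen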;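 also: 0 = wells with 2.5 mM tranylcypromine and 1 = vehicle-only wells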
Cav3 T inh – Cav3.2 calcium influx blockers – cell-based, Fluo-4 calcium fluorescence, FDSS, MLSMR library, primary screen; Voltage-dependent T-type calcium channel subunit alpha-1H (Homo sapiens), O95180; Cav3.2-expressing cells; hits give low values; B-score at 10 µM; 100,000 compounds, 4% hits; AID 449739, 2010;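 active = single-dose well whose peak fluorescence ratio is a statistical outlier from its plate by either plate-standardised score or position-corrected B-score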
CYP2C9 inhib – blockers of cytochrome P450 2C9 activity – biochemical, luminescence, ADME assay, primary screen. P11712. CYP2C9 Supersomes, luciferin-H conversion. inhibition, % at 5 µM. 96,000 compounds, 20% hits. AID 777, 2007;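 active = blocking of liver enzyme CYP2C9 beyond about 50% at 5 µM, limit read from the data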
CYP2C19 inh – blockers of cytochrome P450 2C19 activity – biochemical, luminescence, ADME assay, primary screen; P33261; CYP2C19 Supersomes, luciferin-H EGE luminescence, 30 min; inhibition, % at 5 µM; 96,000 compounds, 21% hits;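 active = CYP2C19 inhibition above a set limit at 5 µM in the primary screen, cut at about 50% in these data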;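 also: plate controls were negative control wells for no effect and 2.5 mM tranylcypromine positive control for full effect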
Numbers without * were called inactive. A selection: hits, their analogues and other compounds. The true share with any hit is near 27%.

CCOc1cc(C#N)c(NC(=O)c2cccnc2Cl)cc1OCC was read as CYP2C9 act 0.3, CYP2C19 act 1.1, Cav3 T inh -0.097, CYP2C9 inhib 65* and CYP2C19 inh -7.
O=C(CC1NCCNC1=O)OCCCc1ccccc1 (stereo not drawn) was read as CYP2C9 act 1.1, CYP2C19 act 0.9, CYP2C9 inhib -13 and CYP2C19 inh 13.
`CC1N(O)C(C)(C)C(c2ccccc2)=[N+]1[O-]` (stereo not drawn) gave Cav3 T inh 0.91.
CCCCOc1ccc(NC(=O)CSc2nnnn2C)cc1 was read as CYP2C9 act 1.1, CYP2C19 act 1.2, Cav3 T inh 0.81, CYP2C9 inhib -9 and CYP2C19 inh -23.
For COc1cc(-c2nnc(SCC(=O)Nc3ccc4c(c3)OCCO4)o2)cc(OC)c1OC the results were CYP2C9 act 0.2, CYP2C19 act 0.8, Cav3 T inh 0.98, CYP2C9 inhib 75* and CYP2C19 inh 21.
`CC(=O)Nc1ccc2c(c1)C(=O)c1ccccc1C2=O` gave CYP2C9 act 0.4, CYP2C19 act 0.7, Cav3 T inh 0.88, CYP2C9 inhib 63* and CYP2C19 inh 30.
Screening Cc1ccc2nc(-c3cccc(NC(=O)c4ccc5c(c4)OCCO5)c3)oc2c1 returned CYP2C9 act 0.1, CYP2C19 act 0.4, Cav3 T inh -0.4, CYP2C9 inhib 87* and CYP2C19 inh 64*.
CCCCC1CCC(C(=O)NC2CCS(=O)(=O)C2)CC1 (stereo not drawn) was read as Cav3 T inh 0.055.
For CCn1c(-c2c[nH]c3ccccc23)n[nH]c1=S the results were CYP2C9 act 0.5, CYP2C19 act 0.5, Cav3 T inh 1.1, CYP2C9 inhib 54* and CYP2C19 inh 47.
Screening Cc1cc(C)c[n+](-c2nc3ccccc3nc2C(=C=[N-])C#N)c1 returned CYP2C9 act 0.9, CYP2C19 act 1, Cav3 T inh 0.18, CYP2C9 inhib 10 and CYP2C19 inh -3.
Screening O=C1CCCc2ccccc2N1Cc1ccc(Cl)cc1Cl returned CYP2C9 act 0.1, CYP2C19 act 0.1, Cav3 T inh -3.7, CYP2C9 inhib 87* and CYP2C19 inh 94*.
Screening CN(C)CCn1c(C(=O)Nc2ccccc2)cc2ccccc21 returned CYP2C9 act 1, CYP2C19 act 0.9, Cav3 T inh 0.87, CYP2C9 inhib 1 and CYP2C19 inh 12.
Screening O=C(Nc1cnc2ccccc2c1)C1COc2ccccc2O1 (stereo not drawn) returned CYP2C9 act 0.5, CYP2C19 act 0.1, Cav3 T inh -12*, CYP2C9 inhib 54* and CYP2C19 inh 90*.
For CCOc1ccccc1NC(=O)C1CCCN(C(=O)NCc2ccccc2)C1 (stereo not drawn) the results were CYP2C9 act 1.8, CYP2C19 act 0.5, CYP2C9 inhib -78 and CYP2C19 inh 51*.
Screening Cc1onc(-c2c(Cl)cccc2Cl)c1C(=O)N1CCCc2ccccc21 returned CYP2C9 act 0.2, CYP2C19 act 0.1, Cav3 T inh -2.8, CYP2C9 inhib 82* and CYP2C19 inh 91*.
For Cc1ccc([N+](=O)[O-])cc1NC(=O)c1ccc(-c2ccccc2)cc1 the results were CYP2C9 act 2.2*, CYP2C19 act 1, Cav3 T inh -0.66, CYP2C9 inhib -119 and CYP2C19 inh 2.
Cc1ccc2c(c1)-c1c(ssc1=S)C(C)(C)N2C(=O)CSc1nncn1C was read as CYP2C9 act 0.6, CYP2C19 act 0.2, Cav3 T inh 0.14, CYP2C9 inhib 43 and CYP2C19 inh 76*.
Screening CCC1(CC)Cc2ccccc2C(CC(=O)N2CCOCC2)=N1 returned CYP2C9 act 0.9, CYP2C19 act 0.7, Cav3 T inh -1.6, CYP2C9 inhib 12 and CYP2C19 inh 31.
`CCN(CC)C(=O)CSc1nc2ccccc2c(=O)n1-c1ccccc1OC` gave CYP2C9 act 0.5, CYP2C19 act 0.8, Cav3 T inh 1.6, CYP2C9 inhib 53* and CYP2C19 inh 19.
`CCc1ccc(C2CC(=O)NC(SCC(=O)OC(C)C)=C2C#N)cc1` (stereo not drawn) gave CYP2C9 act 0.1, CYP2C19 act 0.1, Cav3 T inh -8.4*, CYP2C9 inhib 93* and CYP2C19 inh 87*.
Screening CCOc1ccc(NC(=O)Cn2nnc(-c3ccccc3NC(=O)C3CC3)n2)cc1 returned CYP2C9 act 0.6, CYP2C19 act 0.2, Cav3 T inh 0.082, CYP2C9 inhib 36 and CYP2C19 inh 82*.
`CCCCCCOC(=O)C1=C(C)NC(=O)NC1c1ccc(O)cc1` (stereo not drawn) gave CYP2C9 act 0.2, CYP2C19 act 0.3, CYP2C9 inhib 81* and CYP2C19 inh 70*.
`CCC(C)[C@@H](C(=O)Nc1ccc(OC)c(OC)c1)N1Cc2ccccc2C1=O` (stereo partly drawn) gave CYP2C9 act 0.8, CYP2C19 act 0.6, Cav3 T inh -0.33, CYP2C9 inhib 22 and CYP2C19 inh 44.
Screening COc1ccccc1-c1ccc(Nc2cccc(C(C)=O)c2)nn1 returned CYP2C9 act 1.5, CYP2C19 act 0.2, Cav3 T inh 0.4, CYP2C9 inhib -49 and CYP2C19 inh 80*.
`CCOc1ccc2nc(SCC(=O)N3CCCc4ccccc43)sc2c1` gave CYP2C9 act 0.8, CYP2C19 act 0.5, Cav3 T inh -4.7*, CYP2C9 inhib 22 and CYP2C19 inh 50.
`Cc1nc(-c2ccccc2)sc1C(=O)CSc1ccccc1` gave CYP2C9 act 0.2, CYP2C19 act 1, Cav3 T inh 0.31, CYP2C9 inhib 80* and CYP2C19 inh 4.
For COC(=O)c1ccccc1NC(=O)c1ccc(COc2cccc3ccccc23)o1 the results were CYP2C9 act 0.4, CYP2C19 act 0.7, Cav3 T inh -1.1, CYP2C9 inhib 58* and CYP2C19 inh 33.
COc1ccc(Cl)cc1NS(=O)(=O)c1ccc(OC)c(OC)c1 was read as Cav3 T inh -1.
For O=C(CCN1CCN(c2ccc(F)cc2)CC1)Nc1ccccc1F the results were CYP2C9 act 0.4, CYP2C19 act 0.3, Cav3 T inh -0.079, CYP2C9 inhib 60* and CYP2C19 inh 66*.
For Cc1nc(NC(=O)c2ccccc2)sc1C1(C)CC(c2ccccc2F)=NO1 (stereo not drawn) the results were Cav3 T inh -1.
`CNc1nnc(CSc2nc3ccccc3s2)s1` gave Cav3 T inh -0.12.
For COc1cccc(C(=O)Nc2ccccc2)c1 the results were CYP2C9 act 1, CYP2C19 act 0.7, Cav3 T inh 0.11, CYP2C9 inhib -2 and CYP2C19 inh 31.

From PubChem
